Laboratory results as given in PubChem BioAssay AID488896 (Broad Institute, 2010).
In all, about 320,000 compounds went through this assay and about 3,100 (0.97%) were called active. The entries come from a sample that favours actives as a whole. A number with no mark means an inactive call.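 The calls were made as follows: active = mean replicate inhibition of at least 70% and a set share of replicates each scoring 70 or more; inconclusive = meets just one of the two criteria; inactive = fails both criteria.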

These molecules were tested against Scavenger receptor class B member 1 (Mus musculus) (UniProt Q61009) (assay: mouse SR-BI DiI-HDL uptake blockers – ldlA[mSR-BI] cells, fluorescence, single point, primary screen (AID 488896;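 also: 0% = median of neutral control wells and 100% = median of positive control wells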)). Details: ldlA[mSR-BI] CHO cells, 3 h, at 12.5 µM, active compounds read high.
Sequence of Scavenger receptor class B member 1 (Mus musculus) (Q61009 whole entry, looked up): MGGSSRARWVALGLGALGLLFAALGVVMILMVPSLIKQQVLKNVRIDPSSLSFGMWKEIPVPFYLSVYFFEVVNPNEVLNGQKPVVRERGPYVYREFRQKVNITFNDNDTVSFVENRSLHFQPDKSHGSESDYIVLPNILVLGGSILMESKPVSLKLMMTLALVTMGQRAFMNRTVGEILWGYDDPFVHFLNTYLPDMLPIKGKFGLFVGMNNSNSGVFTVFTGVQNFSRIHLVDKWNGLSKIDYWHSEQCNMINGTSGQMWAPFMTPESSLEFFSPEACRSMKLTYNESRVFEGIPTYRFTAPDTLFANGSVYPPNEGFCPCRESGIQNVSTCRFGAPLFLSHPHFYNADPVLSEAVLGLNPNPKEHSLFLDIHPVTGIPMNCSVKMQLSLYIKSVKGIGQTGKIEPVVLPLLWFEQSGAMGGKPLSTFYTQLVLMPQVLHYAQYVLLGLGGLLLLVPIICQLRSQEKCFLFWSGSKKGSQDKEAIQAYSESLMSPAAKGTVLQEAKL
`CC(=O)OC1C2(CC3N4C(=O)C5(CO)SSC4(CC31O)C(=O)N5C)OC(C)C(C)(C)C2=O` (stereo not given) was tested, and the inhibition was 106% (active). Work on `CN(C)CC1Oc2ccccc2OC1(O)c1ccccc1` (stereo not given) yielded an inhibition of 1.39%. In the case of `CC1=CC(=Cc2sc3ccccc3[n+]2C)C=C(C)O1`, the inhibition is reported as -1%. In the case of `CC(=O)c1ccc(OC(NC(=O)Cc2ccccc2)C(Cl)(Cl)Cl)cc1` (stereo not given), the inhibition is reported as 92.8% (active). `CCC(C)(O)C(=O)OC1C(=O)OC2CC3C(C)=CC(=O)C(O)C3(C)C3C4(O)OCC23C1C(C)C4O` (stereo not given) showed an inhibition of -10.3%. For `CC(=O)Cc1ccc(OC(C)C)cc1`, the inhibition was -1.27%. In the case of `CC12CCC(O)CC1CCC1C2CCC2(C)C(C(=O)CC(O)C(F)(F)F)CCC12` (stereo not given), the inhibition is reported as 13.2%. For `O=C(c1ccccc1)C(O)(CN1CCCCC1)c1ccccc1` (stereo not given), the inhibition was -5.67%. In the case of `CCOP(=O)(OCC)C(NC(=O)c1ccc(OC)cc1)C(Cl)(Cl)Cl` (stereo not given), the inhibition is reported as 6.36%. With `COC1C(O)C(C)OC(OC2CCC3(C=O)C(CCC4C3CCC3(C)C(C5=CC(=O)OC5)CCC43O)C2)C1O` (stereo not given) the inhibition was 0.038%.
